Measurements as given in PubChem BioAssay (NCI).
The panel holds about 83,000 compounds, 20% with a hit somewhere; the sample as a whole holds those more often.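 Step 1: grow cells in 96-well plates. Step 2: add test compound at a single concentration. Step 3: incubate 48 h. Step 4: record percent growth.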 The source made the active and inactive calls. Rule for the calls: active = growth percent below 10; inactive = the rest.

Legend:
Assay in all cases: NCI-60 one-dose screen, 48 h (100 = growth as untreated, 0 = no growth, -100 = all killed)
Conditions in all cases: 10 µM unless noted
[1] = tested on: SR leukemia
[2] = tested on: RPMI-8226 leukemia
[3] = tested on: OVCAR-8 ovarian
[4] = tested on: OVCAR-5 ovarian
[5] = tested on: OVCAR-4 ovarian
[6] = tested on: SK-OV-3 ovarian
[7] = tested on: IGROV1 ovarian
[8] = tested on: OVCAR-3 ovarian
[9] = tested on: HS 578T breast
[10] = tested on: NCI/ADR-RES ovarian

Measured: growth

Cc1ccc(C)c2c1C(=O)OC2=O
inactive: [1] 10.4% | [2] 109% | [3] 106% | [4] 90.6% | [5] 109% | [6] 95.2% | [7] 92% | [8] 115% | [9] 114% | [10] 98.1%

COc1ccc(N=c2nc3sc4cc(Cl)ccc4n3c(N)c2C#N)cc1
inactive: [1] 91.2% | [2] 101% | [3] 59.3% | [4] 107% | [5] 55.6% | [6] 59.4% | [7] 80.4% | [8] 114% | [9] 34.5% | [10] 63.8%

CC(C)c1ccc(C(=O)OC(=O)c2ccc(C(C)C)cc2)cc1
inactive: [1] 60.2% | [2] 82.9% | [3] 100% | [4] 89.2% | [5] 105% | [6] 110% | [7] 98.8% | [8] 106% | [9] 104% | [10] 95.4%

CN(C)CCOC(=O)Nc1ccc(Cl)cc1
inactive: [1] 101% | [2] 94.3% | [3] 97.5% | [4] 109% | [5] 117% | [6] 96.9% | [7] 103% | [8] 106% | [9] 94.7% | [10] 104%

C[C@@H]1CC[C@@H]2[C@@H]1[C@H](OC(=O)/C=C/c1ccccc1)[C@]1(C3CCCCC3)C[C@@H](NC(=O)CO)[C@@]2(C)O1
active: [9] 8.45%
inactive: [1] 93.9% | [2] 100% | [3] 98.6% | [4] 94.6% | [5] 102% | [6] 112% | [7] 101% | [8] 98.6% | [10] 95.4%

CCCCCOC(=O)c1cccc(NC(=O)CN(CC)CC)c1
inactive: [1] 78.3% | [2] 96.7% | [3] 103% | [4] 107% | [5] 119% | [6] 94.9% | [7] 107% | [8] 113% | [9] 111% | [10] 105%

COC(=O)Nc1nc2ccc(C(=O)C3CC3)cc2[nH]1
active: [1] -21.7% | [2] -19.7% | [3] 8.29% | [7] -59.4% | [8] -61.7% | [9] -17.7% | [10] 9.11%
inactive: [4] 48.9% | [5] 44.7% | [6] 22.7%

CN1C[C@@H](c2ccc(Cl)cc2)[C@]2(NC(=S)N(c3ccccc3)C2=O)[C@@]12C(=O)NC1C=CC(Br)=C[C@H]12 (stereo not given in full)
inactive: [1] 48.2% | [2] 29.3% | [3] 70.1% | [4] 101% | [5] 71.6% | [6] 77.2% | [7] 56% | [8] 77.2% | [9] 68.4% | [10] 64.3%

CNC(=O)c1cc(Oc2ccc3nc(Nc4cc(Cl)cc(Cl)c4)ccc3c2)ccn1
inactive: [2] 57.6% | [3] 67.9% | [4] 104% | [5] 57.2% | [6] 86.2% | [7] 79.6% | [8] 57.8% | [9] 64.5% | [10] 35.6%
active: [1] 6.56%

OC(CBr)c1ccnc2ccccc12 (stereo not given)
inactive: [1] 98.7% | [2] 87.4% | [3] 98.2% | [4] 106% | [5] 110% | [6] 105% | [7] 102% | [8] 106% | [9] 99.6% | [10] 101%

O=C1NCC(=O)N(Cc2ccco2)[C@H]1Cc1ccccc1
inactive: [1] 92.6% | [2] 104% | [3] 105% | [4] 106% | [5] 103% | [6] 96.7% | [7] 109% | [8] 110% | [9] 89% | [10] 104%

CN1CCN(c2ccc(Nc3ncc(Cl)c(NC[C@@H]4CCCO4)n3)cc2)CC1
active: [1] -0.801% | [9] 6.95%
inactive: [2] 29.5% | [3] 27.5% | [4] 18.1% | [5] 29.7% | [6] 28.6% | [7] 23.4% | [8] 42.8% | [10] 31.3%

O=C(Nc1ccccc1)c1sc(-c2cccc(C(F)(F)F)c2)cc1O
inactive: [1] 62.5% | [2] 35.5% | [3] 66% | [4] 104% | [5] 76.1% | [6] 74.6% | [7] 66.5% | [8] 53.1% | [9] 63.8% | [10] 83.2%

O=C1c2ccccc2C2(c3ccc(O)cc3)c3ccccc3Oc3cccc1c32 (stereo not given)
inactive: [2] 17.8% | [3] 66.8% | [4] 30.7% | [5] 86.9% | [6] 25.7% | [7] 59.9% | [8] 11.2% | [9] 25.8% | [10] 11.1%
active: [1] 9.2%

COc1cc(/C=C2\C=C(c3ccccc3)N(CCc3ccccc3)C2=O)cc(OC)c1OC
inactive: [1] 85.5% | [2] 83.3% | [3] 38.5% | [4] 105% | [5] 33.4% | [6] 62.9% | [7] 83.1% | [8] 87.7% | [9] 23.2% | [10] 66.8%

COc1cc2c(cc1OC)-c1ccc3cc4c(cc3c1N(CCCN1CCCCC1)C2)OCO4
inactive: [2] 14.5% | [3] 32.6% | [4] 74.7% | [5] 63.4% | [6] 75.7% | [7] 33.7% | [8] 60.8% | [9] 56.1% | [10] 54.7%
active: [1] -7.48%

CCCCCCNc1cc(C)nc2ccc(OC)cc12
inactive: [1] 23.2% | [2] 34.4% | [3] 65.3% | [4] 64.4% | [5] 55% | [6] 73.8% | [7] 55.5% | [8] 65.8% | [9] 87% | [10] 45.1%

O=C(NC1CCOCC1)c1ccc2c(c1)CN(c1ncc(Cc3cccc(-n4cccn4)c3)s1)CC2
inactive: [1] 56.2% | [2] 38.3% | [3] 76.6% | [4] 95.1% | [5] 62.1% | [6] 78.6% | [7] 89.8% | [8] 78.4% | [9] 96% | [10] 63.5%

COc1ccc(-c2cncnc2N)cc1OC
inactive: [1] 102% | [2] 96.8% | [3] 105% | [4] 110% | [5] 108% | [7] 111% | [8] 115% | [9] 107% | [10] 105%
active: [6] -40.5%

COc1ccc(C(=O)/C=C/c2cc3c(c(OC)c2)OCC(=O)N3)cc1
inactive: [1] 20.4% | [3] 44.8% | [4] 45.7% | [5] 53.7% | [6] 103% | [7] 80% | [9] 42.3% | [10] 36.7%
active: [2] 5.42% | [8] 2.27%

[2H]c1nc(Nc2ncc(F)c(-c3cc(F)c4nc(C)n(C(C)C)c4c3)n2)c([2H])c([2H])c1CN1CCN(C([2H])([2H])C([2H])([2H])[2H])CC1
inactive: [1] 36.3% | [2] 42.8% | [3] 67.1% | [4] 55.6% | [5] 74.2% | [6] 18.8% | [7] 47.3% | [8] 71% | [9] 35.7% | [10] 81%

C=C(C)[C@@H]1CC[C@@]2(C(=O)O)CC[C@]3(C)C(CCC4[C@@]5(C)CCC(OS(=O)(=O)c6ccccc6)C(C)(C)C5CC[C@]43C)C12 (stereo not given in full)
inactive: [1] 56.7% | [2] 30.4% | [3] 38.1% | [4] 89.7% | [5] 54.7% | [6] 74.4% | [7] 93.7% | [8] 50.8% | [9] 67.5% | [10] 52.5%

O=C(NCOC(O)C(Cl)(Cl)Cl)NCOC(O)C(Cl)(Cl)Cl (stereo not given)
inactive: [1] 109% | [2] 105% | [3] 104% | [4] 89.7% | [5] 108% | [6] 90% | [7] 99.1% | [8] 116% | [9] 108% | [10] 103%

Cc1nc(C)c(-c2nn3c(-c4cccc(F)c4)nnc3s2)s1
inactive: [1] 69.3% | [2] 96.2% | [3] 94.7% | [4] 112% | [5] 112% | [6] 104% | [7] 106% | [8] 113% | [9] 105% | [10] 91.3%

Cc1nc(Nc2cccc(NC(=O)Nc3ccc(Cl)cc3)c2)c2ccccc2n1
inactive: [1] 22.1% | [2] 66.8% | [3] 93.9% | [4] 106% | [5] 47.8% | [6] 97.8% | [7] 102% | [8] 90.7% | [9] 104% | [10] 87.4%

CCOc1cccnc1/C=N/NC(N)=S
inactive: [2] 49.9% | [3] 43.7% | [4] 66.2% | [5] 26.5% | [6] 42.7% | [8] 22.2% | [9] 60.4% | [10] 48.8%
active: [1] 6.35% | [7] -7.7%

COc1cc2c(cc1OC)-c1ccc3cc4c(cc3c1N(CCN(C)C)C2)OCO4
inactive: [5] 26.7% | [10] 72.3%
active: [1] 1.13% | [2] -41.1% | [3] -24.7% | [4] 8.24% | [6] -21.2% | [7] -31.2% | [8] 8.78% | [9] -2.39%
